The supplement of paper PMC4466140

Each binder was assayed against AgAbp1 (assay: SPOT peptide array binding signal intensity (averaged, normalized) (arbitrary units (background-subtracted, floor 0; scale differs between SH3 domains)); higher = stronger binding of the SH3 domain to the peptide).
In short: (§1)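 SH3 domains from four yeast species were expressed as GST fusions in E. coli BL21(DE3) and purified on glutathione Sepharose. Each was incubated at 10 μg/ml overnight at 4°C in TBS-based blocking buffer on cellulose membranes bearing synthetic 15-mer peptides, in which serines replaced cysteines. Bound protein was detected with anti-GST antibody, an HRP anti-mouse secondary and luminol, then imaged and quantified with Genespotter. The binding signal is the normalized, background-subtracted spot intensity averaged over replicates, in arbitrary units that are not the same from one domain to another.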

Binder	SPOT peptide array binding signal intensity
RAPPPVPKKPSSRIA	8420

These binders were tested against AgBbc1 in the same assay as above.
In short: as §1

Binder	SPOT peptide array binding signal intensity
RAPPPVPKKPSSRIA	1600

These binders were tested against AgBem1-D1 in the same assay as above.
In short: as §1

Binder	SPOT peptide array binding signal intensity
RAPPPVPKKPSSRIA	51.5

Each binder was assayed against AgBzz1-D1 in the same assay as above.
In short: as §1

Binder	SPOT peptide array binding signal intensity
RAPPPVPKKPSSRIA	3320

What follows are binders tested against AgBzz1-D2 in the same assay as above.
In short: as §1

Binder	SPOT peptide array binding signal intensity
RAPPPVPKKPSSRIA	373

The binders below were run against AgCyk3 in the same assay as above.
In short: as §1

Binder	SPOT peptide array binding signal intensity
RAPPPVPKKPSSRIA	≤ 0

These binders were tested against AgFus1 in the same assay as above.
In short: as §1

Binder	SPOT peptide array binding signal intensity
RAPPPVPKKPSSRIA	≤ 0

Each binder was assayed against AgHof1 in the same assay as above.
In short: as §1

Binder	SPOT peptide array binding signal intensity
RAPPPVPKKPSSRIA	415

The binders below were run against AgHse1 in the same assay as above.
In short: as §1

Binder	SPOT peptide array binding signal intensity
RAPPPVPKKPSSRIA	102

These binders were tested against AgLsb1 in the same assay as above.
In short: as §1

Binder	SPOT peptide array binding signal intensity
RAPPPVPKKPSSRIA	676

Each binder was assayed against AgLsb4 in the same assay as above.
In short: as §1

Binder	SPOT peptide array binding signal intensity
RAPPPVPKKPSSRIA	48

Each binder was assayed against AgMyo5 in the same assay as above.
In short: as §1

Binder	SPOT peptide array binding signal intensity
RAPPPVPKKPSSRIA	36.8

Each binder was assayed against AgNbp2 in the same assay as above.
In short: as §1

Binder	SPOT peptide array binding signal intensity
RAPPPVPKKPSSRIA	3960

What follows are binders tested against AgRvs167 in the same assay as above.
In short: as §1

Binder	SPOT peptide array binding signal intensity
RAPPPVPKKPSSRIA	230

The binders below were run against AgSho1 in the same assay as above.
In short: as §1

Binder	SPOT peptide array binding signal intensity
RAPPPVPKKPSSRIA	296

These binders were tested against AgSla1-D1-D2 in the same assay as above.
In short: as §1

Binder	SPOT peptide array binding signal intensity
RAPPPVPKKPSSRIA	≤ 0

Each binder was assayed against AgSla1-D3 in the same assay as above.
In short: as §1

Binder	SPOT peptide array binding signal intensity
RAPPPVPKKPSSRIA	380

What follows are binders tested against CaAbp1-D1 in the same assay as above.
In short: as §1

Binder	SPOT peptide array binding signal intensity
RAPPPVPKKPSSRIA	2320

Each binder was assayed against CaAbp1-D2 in the same assay as above.
In short: as §1

Binder	SPOT peptide array binding signal intensity
RAPPPVPKKPSSRIA	4330

What follows are binders tested against CaBbc1 in the same assay as above.
In short: as §1

Binder	SPOT peptide array binding signal intensity
RAPPPVPKKPSSRIA	1870

The binders below were run against CaBem1-D1 in the same assay as above.
In short: as §1

Binder	SPOT peptide array binding signal intensity
RAPPPVPKKPSSRIA	12.5

The binders below were run against CaBzz1-D1 in the same assay as above.
In short: as §1

Binder	SPOT peptide array binding signal intensity
RAPPPVPKKPSSRIA	5970

What follows are binders tested against CaBzz1-D2 in the same assay as above.
In short: as §1

Binder	SPOT peptide array binding signal intensity
RAPPPVPKKPSSRIA	2940

What follows are binders tested against CaCyk3 in the same assay as above.
In short: as §1

Binder	SPOT peptide array binding signal intensity
RAPPPVPKKPSSRIA	61.5

Each binder was assayed against CaFus1 in the same assay as above.
In short: as §1

Binder	SPOT peptide array binding signal intensity
RAPPPVPKKPSSRIA	28.5

The binders below were run against CaHof1 in the same assay as above.
In short: as §1

Binder	SPOT peptide array binding signal intensity
RAPPPVPKKPSSRIA	≤ 0

What follows are binders tested against CaHse1 in the same assay as above.
In short: as §1

Binder	SPOT peptide array binding signal intensity
RAPPPVPKKPSSRIA	1200

These binders were tested against CaLsb1 in the same assay as above.
In short: as §1

Binder	SPOT peptide array binding signal intensity
RAPPPVPKKPSSRIA	0.5

What follows are binders tested against CaLsb4 in the same assay as above.
In short: as §1

Binder	SPOT peptide array binding signal intensity
RAPPPVPKKPSSRIA	2220

Each binder was assayed against CaMyo5 in the same assay as above.
In short: as §1

Binder	SPOT peptide array binding signal intensity
RAPPPVPKKPSSRIA	2.5

The binders below were run against CaNbp2 in the same assay as above.
In short: as §1

Binder	SPOT peptide array binding signal intensity
RAPPPVPKKPSSRIA	1040

What follows are binders tested against CaRvs167 in the same assay as above.
In short: as §1

Binder	SPOT peptide array binding signal intensity
RAPPPVPKKPSSRIA	170

Each binder was assayed against CaRvs167-3 in the same assay as above.
In short: as §1

Binder	SPOT peptide array binding signal intensity
RAPPPVPKKPSSRIA	1

Each binder was assayed against CaSho1 in the same assay as above.
In short: as §1

Binder	SPOT peptide array binding signal intensity
RAPPPVPKKPSSRIA	94

The binders below were run against CaSla1-D1-D2 in the same assay as above.
In short: as §1

Binder	SPOT peptide array binding signal intensity
RAPPPVPKKPSSRIA	3890

Each binder was assayed against CaSla1-D3 in the same assay as above.
In short: as §1

Binder	SPOT peptide array binding signal intensity
RAPPPVPKKPSSRIA	250

The binders below were run against ScAbp1 in the same assay as above.
In short: as §1

Binder	SPOT peptide array binding signal intensity
RAPPPVPKKPSSRIA	2860

Each binder was assayed against ScBbc1 in the same assay as above.
In short: as §1

Binder	SPOT peptide array binding signal intensity
RAPPPVPKKPSSRIA	270

These binders were tested against ScBem1-D1 in the same assay as above.
In short: as §1

Binder	SPOT peptide array binding signal intensity
RAPPPVPKKPSSRIA	9

What follows are binders tested against ScBzz1-D1 in the same assay as above.
In short: as §1

Binder	SPOT peptide array binding signal intensity
RAPPPVPKKPSSRIA	565

These binders were tested against ScBzz1-D2 in the same assay as above.
In short: as §1

Binder	SPOT peptide array binding signal intensity
RAPPPVPKKPSSRIA	33

The binders below were run against ScCyk3 in the same assay as above.
In short: as §1

Binder	SPOT peptide array binding signal intensity
RAPPPVPKKPSSRIA	7

What follows are binders tested against ScFus1 in the same assay as above.
In short: as §1

Binder	SPOT peptide array binding signal intensity
RAPPPVPKKPSSRIA	1

These binders were tested against ScHof1 in the same assay as above.
In short: as §1

Binder	SPOT peptide array binding signal intensity
RAPPPVPKKPSSRIA	1.5

Each binder was assayed against ScHse1 in the same assay as above.
In short: as §1

Binder	SPOT peptide array binding signal intensity
RAPPPVPKKPSSRIA	≤ 0

Each binder was assayed against ScLsb1 in the same assay as above.
In short: as §1

Binder	SPOT peptide array binding signal intensity
RAPPPVPKKPSSRIA	452

The binders below were run against ScLsb2 in the same assay as above.
In short: as §1

Binder	SPOT peptide array binding signal intensity
RAPPPVPKKPSSRIA	1030

What follows are binders tested against ScLsb3 in the same assay as above.
In short: as §1

Binder	SPOT peptide array binding signal intensity
RAPPPVPKKPSSRIA	4390

What follows are binders tested against ScLsb4 in the same assay as above.
In short: as §1

Binder	SPOT peptide array binding signal intensity
RAPPPVPKKPSSRIA	52.5

What follows are binders tested against ScMyo3 in the same assay as above.
In short: as §1

Binder	SPOT peptide array binding signal intensity
RAPPPVPKKPSSRIA	80.5

Each binder was assayed against ScMyo5 in the same assay as above.
In short: as §1

Binder	SPOT peptide array binding signal intensity
RAPPPVPKKPSSRIA	50.2

These binders were tested against ScNbp2 in the same assay as above.
In short: as §1

Binder	SPOT peptide array binding signal intensity
RAPPPVPKKPSSRIA	5230

What follows are binders tested against ScPex13 in the same assay as above.
In short: as §1

Binder	SPOT peptide array binding signal intensity
RAPPPVPKKPSSRIA	869

What follows are binders tested against ScRvs167 in the same assay as above.
In short: as §1

Binder	SPOT peptide array binding signal intensity
RAPPPVPKKPSSRIA	1400

The binders below were run against ScSho1 in the same assay as above.
In short: as §1

Binder	SPOT peptide array binding signal intensity
RAPPPVPKKPSSRIA	2740

What follows are binders tested against ScSla1-D1-D2 in the same assay as above.
In short: as §1

Binder	SPOT peptide array binding signal intensity
RAPPPVPKKPSSRIA	2100

The binders below were run against ScSla1-D3 in the same assay as above.
In short: as §1

Binder	SPOT peptide array binding signal intensity
RAPPPVPKKPSSRIA	331

What follows are binders tested against SpAbp1-D1 in the same assay as above.
In short: as §1

Binder	SPOT peptide array binding signal intensity
RAPPPVPKKPSSRIA	2240

The binders below were run against SpBbc1 in the same assay as above.
In short: as §1

Binder	SPOT peptide array binding signal intensity
RAPPPVPKKPSSRIA	26

These binders were tested against SpBzz1-D1 in the same assay as above.
In short: as §1

Binder	SPOT peptide array binding signal intensity
RAPPPVPKKPSSRIA	2030

What follows are binders tested against SpBzz1-D2 in the same assay as above.
In short: as §1

Binder	SPOT peptide array binding signal intensity
RAPPPVPKKPSSRIA	198

Each binder was assayed against SpCyk3 in the same assay as above.
In short: as §1

Binder	SPOT peptide array binding signal intensity
RAPPPVPKKPSSRIA	5

The binders below were run against SpHof1 in the same assay as above.
In short: as §1

Binder	SPOT peptide array binding signal intensity
RAPPPVPKKPSSRIA	186

The binders below were run against SpHof1-2 in the same assay as above.
In short: as §1

Binder	SPOT peptide array binding signal intensity
RAPPPVPKKPSSRIA	20.2

The binders below were run against SpHof1-3 in the same assay as above.
In short: as §1

Binder	SPOT peptide array binding signal intensity
RAPPPVPKKPSSRIA	372

These binders were tested against SpHse1 in the same assay as above.
In short: as §1

Binder	SPOT peptide array binding signal intensity
RAPPPVPKKPSSRIA	126

What follows are binders tested against SpLsb1 in the same assay as above.
In short: as §1

Binder	SPOT peptide array binding signal intensity
RAPPPVPKKPSSRIA	1720

These binders were tested against SpLsb4 in the same assay as above.
In short: as §1

Binder	SPOT peptide array binding signal intensity
RAPPPVPKKPSSRIA	1110

The binders below were run against SpMyo1 in the same assay as above.
In short: as §1

Binder	SPOT peptide array binding signal intensity
RAPPPVPKKPSSRIA	151

The binders below were run against SpNbp2 in the same assay as above.
In short: as §1

Binder	SPOT peptide array binding signal intensity
RAPPPVPKKPSSRIA	48.5

What follows are binders tested against SpPex13 in the same assay as above.
In short: as §1

Binder	SPOT peptide array binding signal intensity
RAPPPVPKKPSSRIA	≤ 0

These binders were tested against SpRvs167 in the same assay as above.
In short: as §1

Binder	SPOT peptide array binding signal intensity
RAPPPVPKKPSSRIA	1860

Each binder was assayed against SpSla1-D1-D2 in the same assay as above.
In short: as §1

Binder	SPOT peptide array binding signal intensity
RAPPPVPKKPSSRIA	576

Each binder was assayed against SpSla1-D3 in the same assay as above.
In short: as §1

Binder	SPOT peptide array binding signal intensity
RAPPPVPKKPSSRIA	≤ 0
